Experimental data taken from the supplement of paper PMC10849652.
About 8,800 targets were measured; listed, in parts, are those with a hit and a random draw of the rest. About 0.5% of all pairs of compound and target were hits.

What was measured:
Assay in all cases: log2 fold change, soluble protein after heating vs DMSO (PISA); higher = thermal stabilisation; K562 lysate, 10 uM; active = over 0.2 and 3.5 SD of the protein, either way, in both replicates (recomputed)
[1] = compound: C1=CC=C(C=C1)[C@H](COC2=CC3=C(C=C2)NC(=O)N3)NC(=O)C4=CC=CN(C4=O)CC5=CC(=C(C=C5)F)F
Summary of the method: (§1)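 Soluble protein was defined as the supernatant remaining after 21,000xg for 90 min, following pooling of heated aliquots and adjustment to 0.5% NP-40 at 4°C. Before that, crude K562 extract at 1 mg/mL protein in PBS pH 7.4 with 1 mM MgCl2 was treated with 10 μM compound for 30 min and heated for 3 min across 48°C-58°C. Quantification used TMTpro 16plex LC-MS/MS with channel sums equalised, and values are log-two fold changes in thermal stability relative to solvent controls from duplicates.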

[2] = compound: CC1=C(SC2=C1C(=N[C@H](C3=NN=C(N32)C)CC(=O)N)C4=CC=C(C=C4)Cl)C
Summary of the method: as §1

[3] = compound: CC1=C2C(=CC=C1)N=C(N(C2=O)C3=CC=CC=C3C)CN4C=NC5=C(N=CN=C54)N
Summary of the method: as §1

[4] = compound: Cc1sc2c(c1C)C(c1ccc(Cl)cc1)=N[C@@H](CC(=O)OC(C)(C)C)c1nnc(C)n1-2
Summary of the method: as §1

[5] = compound: c1ccc([C@@H]2C[C@H]2NC2CCNCC2)cc1
Summary of the method: as §1

Measured: log2 fold change

VAV1 (UniProt P15498)
inactive: [1] -0.025 | [2] 0.001 | [3] -0.011 | [4] -0.017 | [5] -0.068

ZMAT2 (UniProt Q96NC0)
Chain of UniProt Q96NC0 (Q96NC0 whole entry, looked up): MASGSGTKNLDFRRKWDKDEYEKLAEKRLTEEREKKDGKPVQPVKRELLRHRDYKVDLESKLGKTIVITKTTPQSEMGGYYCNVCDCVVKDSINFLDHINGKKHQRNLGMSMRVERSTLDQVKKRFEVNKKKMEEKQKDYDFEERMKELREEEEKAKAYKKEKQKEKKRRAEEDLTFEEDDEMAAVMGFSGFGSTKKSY
inactive: [1] 0.037 | [2] -0.01 | [3] 0.03 | [4] 0.03 | [5] 0.013

USE1 (UniProt Q9NZ43)
Chain of UniProt Q9NZ43 (Q9NZ43 whole entry, looked up): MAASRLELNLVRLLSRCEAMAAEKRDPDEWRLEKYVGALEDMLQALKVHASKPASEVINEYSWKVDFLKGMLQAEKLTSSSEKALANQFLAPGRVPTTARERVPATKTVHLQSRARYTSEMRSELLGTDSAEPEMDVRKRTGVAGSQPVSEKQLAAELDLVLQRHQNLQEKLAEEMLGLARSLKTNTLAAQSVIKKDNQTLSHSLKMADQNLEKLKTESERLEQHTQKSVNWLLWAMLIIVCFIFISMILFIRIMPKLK
inactive: [1] 0.006 | [2] 0.008 | [3] -0.119 | [4] -0.109 | [5] -0.002

YLPM1 (UniProt P49750)
Chain of UniProt P49750 (P49750 whole entry, looked up): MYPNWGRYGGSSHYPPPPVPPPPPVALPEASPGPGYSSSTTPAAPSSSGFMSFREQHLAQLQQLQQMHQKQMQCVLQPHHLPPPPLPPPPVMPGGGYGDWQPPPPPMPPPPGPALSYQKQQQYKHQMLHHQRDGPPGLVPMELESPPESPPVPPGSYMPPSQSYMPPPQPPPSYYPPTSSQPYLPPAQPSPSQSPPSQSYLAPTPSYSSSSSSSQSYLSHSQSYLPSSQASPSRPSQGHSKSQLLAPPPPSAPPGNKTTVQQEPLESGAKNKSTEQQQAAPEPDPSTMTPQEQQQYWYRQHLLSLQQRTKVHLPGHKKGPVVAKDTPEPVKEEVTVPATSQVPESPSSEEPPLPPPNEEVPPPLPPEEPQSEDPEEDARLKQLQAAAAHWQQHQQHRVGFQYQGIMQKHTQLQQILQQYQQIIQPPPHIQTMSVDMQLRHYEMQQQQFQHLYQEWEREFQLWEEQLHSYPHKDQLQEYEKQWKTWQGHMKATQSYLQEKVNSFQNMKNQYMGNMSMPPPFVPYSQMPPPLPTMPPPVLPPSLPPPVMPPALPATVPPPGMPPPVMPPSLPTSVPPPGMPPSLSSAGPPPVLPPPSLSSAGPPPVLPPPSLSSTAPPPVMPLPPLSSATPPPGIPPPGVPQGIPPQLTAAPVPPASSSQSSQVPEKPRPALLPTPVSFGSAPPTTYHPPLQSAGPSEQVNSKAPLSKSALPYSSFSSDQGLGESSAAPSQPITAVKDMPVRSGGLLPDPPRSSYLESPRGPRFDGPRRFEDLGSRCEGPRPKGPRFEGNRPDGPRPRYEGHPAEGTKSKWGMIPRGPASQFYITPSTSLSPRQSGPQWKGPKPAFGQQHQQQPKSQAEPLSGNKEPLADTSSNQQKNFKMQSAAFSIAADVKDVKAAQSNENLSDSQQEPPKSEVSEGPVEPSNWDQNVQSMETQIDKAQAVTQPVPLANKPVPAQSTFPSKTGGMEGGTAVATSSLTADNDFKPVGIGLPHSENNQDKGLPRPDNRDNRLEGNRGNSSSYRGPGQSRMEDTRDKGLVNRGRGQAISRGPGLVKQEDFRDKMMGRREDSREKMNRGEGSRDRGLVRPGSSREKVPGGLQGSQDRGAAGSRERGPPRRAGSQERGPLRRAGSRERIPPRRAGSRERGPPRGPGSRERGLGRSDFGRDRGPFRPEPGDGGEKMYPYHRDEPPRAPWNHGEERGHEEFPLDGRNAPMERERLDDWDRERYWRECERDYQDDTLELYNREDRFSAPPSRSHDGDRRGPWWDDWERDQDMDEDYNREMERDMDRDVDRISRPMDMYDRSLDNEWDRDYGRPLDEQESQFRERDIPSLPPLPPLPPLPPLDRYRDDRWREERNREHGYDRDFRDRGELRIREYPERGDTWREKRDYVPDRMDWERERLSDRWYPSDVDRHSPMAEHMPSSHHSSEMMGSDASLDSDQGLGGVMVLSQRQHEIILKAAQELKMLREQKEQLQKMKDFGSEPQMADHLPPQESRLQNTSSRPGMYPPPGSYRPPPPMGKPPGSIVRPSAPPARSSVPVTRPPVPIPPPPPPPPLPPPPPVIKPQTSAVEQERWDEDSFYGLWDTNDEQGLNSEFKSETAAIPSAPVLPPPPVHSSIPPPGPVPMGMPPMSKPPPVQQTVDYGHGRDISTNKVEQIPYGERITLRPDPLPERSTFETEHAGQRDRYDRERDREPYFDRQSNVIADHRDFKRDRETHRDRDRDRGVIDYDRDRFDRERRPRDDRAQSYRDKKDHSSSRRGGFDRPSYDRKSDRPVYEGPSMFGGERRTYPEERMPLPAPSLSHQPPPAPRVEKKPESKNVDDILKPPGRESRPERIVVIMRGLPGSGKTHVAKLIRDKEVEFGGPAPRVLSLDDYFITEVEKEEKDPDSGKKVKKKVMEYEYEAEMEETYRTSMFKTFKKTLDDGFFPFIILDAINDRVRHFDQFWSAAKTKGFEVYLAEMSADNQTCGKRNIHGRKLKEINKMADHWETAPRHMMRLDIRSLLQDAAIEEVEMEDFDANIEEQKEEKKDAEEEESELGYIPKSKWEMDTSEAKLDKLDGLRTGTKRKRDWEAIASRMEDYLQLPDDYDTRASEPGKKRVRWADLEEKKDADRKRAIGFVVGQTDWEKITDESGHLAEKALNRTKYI
inactive: [1] -0.029 | [2] -0.04 | [3] 0.034 | [4] 0.005 | [5] 0.05

ZC3HC1 (UniProt Q86WB0)
Chain of UniProt Q86WB0 (Q86WB0 whole entry, looked up): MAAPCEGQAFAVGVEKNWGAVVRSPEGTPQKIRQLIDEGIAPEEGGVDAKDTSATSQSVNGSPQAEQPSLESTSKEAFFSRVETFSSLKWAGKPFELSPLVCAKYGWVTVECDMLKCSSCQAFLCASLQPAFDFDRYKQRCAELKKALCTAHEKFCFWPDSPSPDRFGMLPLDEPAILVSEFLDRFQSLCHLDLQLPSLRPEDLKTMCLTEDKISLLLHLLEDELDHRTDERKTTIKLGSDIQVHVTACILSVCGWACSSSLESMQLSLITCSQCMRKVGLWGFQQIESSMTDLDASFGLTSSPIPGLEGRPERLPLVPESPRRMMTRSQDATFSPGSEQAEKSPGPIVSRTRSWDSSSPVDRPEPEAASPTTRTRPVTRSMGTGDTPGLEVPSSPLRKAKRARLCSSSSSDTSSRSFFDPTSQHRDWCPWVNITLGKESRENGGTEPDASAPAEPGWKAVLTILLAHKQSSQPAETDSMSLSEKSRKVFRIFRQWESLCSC
inactive: [1] 0.002 | [2] 0.045 | [3] 0.006 | [4] 0.019 | [5] 0.061

XPO6 (UniProt Q96QU8)
Chain of UniProt Q96QU8 (Q96QU8 whole entry, looked up): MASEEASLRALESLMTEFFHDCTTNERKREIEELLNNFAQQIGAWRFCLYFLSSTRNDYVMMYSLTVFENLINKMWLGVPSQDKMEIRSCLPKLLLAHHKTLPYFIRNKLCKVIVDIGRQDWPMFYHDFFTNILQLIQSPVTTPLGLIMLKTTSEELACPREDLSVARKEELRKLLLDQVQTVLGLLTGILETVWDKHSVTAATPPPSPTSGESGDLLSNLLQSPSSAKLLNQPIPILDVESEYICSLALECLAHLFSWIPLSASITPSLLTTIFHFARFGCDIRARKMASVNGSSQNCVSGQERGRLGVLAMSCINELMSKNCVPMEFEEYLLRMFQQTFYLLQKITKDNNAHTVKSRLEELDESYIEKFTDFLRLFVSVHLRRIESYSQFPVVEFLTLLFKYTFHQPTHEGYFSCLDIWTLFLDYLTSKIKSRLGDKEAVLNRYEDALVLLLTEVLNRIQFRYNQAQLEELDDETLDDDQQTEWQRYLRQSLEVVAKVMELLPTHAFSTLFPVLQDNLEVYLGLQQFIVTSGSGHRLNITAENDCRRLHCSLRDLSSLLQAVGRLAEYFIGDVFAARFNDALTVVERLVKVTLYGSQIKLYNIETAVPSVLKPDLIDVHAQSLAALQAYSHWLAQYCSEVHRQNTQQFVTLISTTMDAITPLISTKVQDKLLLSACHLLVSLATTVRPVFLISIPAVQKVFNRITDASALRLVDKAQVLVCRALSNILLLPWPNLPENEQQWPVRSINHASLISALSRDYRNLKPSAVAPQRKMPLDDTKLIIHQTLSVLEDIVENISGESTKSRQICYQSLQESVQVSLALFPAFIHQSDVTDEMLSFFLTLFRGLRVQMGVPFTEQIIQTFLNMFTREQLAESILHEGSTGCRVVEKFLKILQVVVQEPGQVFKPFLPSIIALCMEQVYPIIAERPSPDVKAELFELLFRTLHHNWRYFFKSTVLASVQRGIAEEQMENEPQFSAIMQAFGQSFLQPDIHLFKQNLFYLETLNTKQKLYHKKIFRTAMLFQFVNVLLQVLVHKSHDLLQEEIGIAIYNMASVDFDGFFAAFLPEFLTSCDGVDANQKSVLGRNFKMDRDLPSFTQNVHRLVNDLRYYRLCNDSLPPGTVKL
inactive: [1] -0.053 | [2] 0.057 | [3] 0.023 | [4] 0.039 | [5] -0.045

XPOT (UniProt O43592)
inactive: [1] -0.017 | [2] 0.008 | [3] 0.037 | [4] 0.003 | [5] 0.021

VHL (UniProt P40337)
Chain of UniProt P40337 (P40337 whole entry, looked up): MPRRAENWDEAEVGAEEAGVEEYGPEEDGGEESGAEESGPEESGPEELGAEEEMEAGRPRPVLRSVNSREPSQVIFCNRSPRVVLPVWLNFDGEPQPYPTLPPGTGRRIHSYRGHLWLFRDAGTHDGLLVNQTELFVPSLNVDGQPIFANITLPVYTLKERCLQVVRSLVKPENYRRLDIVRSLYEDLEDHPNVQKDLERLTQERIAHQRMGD
inactive: [1] 0.165 | [2] 0.004 | [3] -0.029 | [4] -0.178 | [5] 0.08

UPF3B (UniProt Q9BZI7)
Chain of UniProt Q9BZI7 (Q9BZI7 whole entry, looked up): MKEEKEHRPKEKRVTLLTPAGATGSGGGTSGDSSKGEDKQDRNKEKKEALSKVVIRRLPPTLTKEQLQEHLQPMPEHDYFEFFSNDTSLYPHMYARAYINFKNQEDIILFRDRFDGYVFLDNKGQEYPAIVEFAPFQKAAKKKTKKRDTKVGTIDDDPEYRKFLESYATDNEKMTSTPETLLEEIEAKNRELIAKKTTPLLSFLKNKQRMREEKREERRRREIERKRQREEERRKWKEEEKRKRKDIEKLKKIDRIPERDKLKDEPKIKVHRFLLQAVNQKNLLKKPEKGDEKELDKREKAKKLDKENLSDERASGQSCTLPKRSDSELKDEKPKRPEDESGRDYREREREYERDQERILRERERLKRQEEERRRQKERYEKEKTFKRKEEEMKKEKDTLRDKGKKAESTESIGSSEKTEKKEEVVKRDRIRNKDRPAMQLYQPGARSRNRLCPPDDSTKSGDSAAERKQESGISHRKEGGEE
inactive: [1] 0.031 | [2] -0.008 | [3] -0.043 | [4] 0.022 | [5] -0.097
